# Experimental data as given in PubChem BioAssay (NCATS).
# Inconclusive results are not listed. Values without a mark were called inactive. Calls of active or inactive are those of the source. The call rests on the fitted dose curve; in most records, active means well fitted inhibition curve with a large enough effect; inconclusive means small, poorly fitted or top-dose-only effect; inactive means flat fitted curve, though single readings scatter.
# Test system: KB-3-1
# Experiment: Cytotoxic Profiling of Annotated Libraries Using Quantitative High-Throughput Screening (AID 1296008); further: nearly all actives have a fitted effect of over 60% in size
# Conditions: Five cell lines viability, CellTiter-Glo ATP luminescence, 48-72 h; max response: hits give low values
# Procedure, shortened: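 Cytotoxicity was measured as CellTiter-Glo ATP luminescence, read after 10 min at room temperature. Compound treatment of the cells lasted 48 or 72 hr at 37 degrees Celsius in a qHTS format.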
# On the % scale 0 is the no-effect control and ±100 the full control effect.
SMILES,max response [%],outcome
Oc1ccc2c(-c3c(-c4ccccn4)nn4c3CCC4)ccnc2c1,-4.91,–
C=C1C(=O)O[C@@H]2CC(C)=C([C@@H](C)CCCOC(C)=O)[C@@H](O)[C@H]12,6.41,–
COC(=O)c1[nH]c(=O)c2ccccc2c1-c1ccc[nH]1,–,inactive
C[C@@H]1O[C@@H](O[C@@H]2[C@@H](O)[C@H](O[C@H]3[C@H](O[C@H]4CC[C@@]5(C)C(CC[C@]6(C)C5CC=C5[C@@H]7CC(C)(C)CC[C@]7(C(=O)O[C@@H]7O[C@H](CO)[C@@H](O)[C@H](O)[C@H]7O)CC[C@]56C)C4(C)C)O[C@H](C(=O)O)[C@@H](O)[C@@H]3O)OC[C@H]2O)[C@H](O)[C@H](O)[C@H]1O (stereo not given in full),–,inactive
CC1(C)O[C@H]2CC(=O)OC[C@@]23C1=C(O)C(=O)[C@]1(C)C3CC[C@@]2(C)[C@H](c3ccoc3)OC(=O)[C@H]3O[C@]321 (stereo not given in full),–,inactive
CC1(C)CC[C@]2(C(=O)O)CC[C@]3(C)C(=CCC4[C@@]5(C)C[C@@H](O)[C@H](O)[C@@](C)(CO)C5CC[C@]43C)C2C1 (stereo not given in full),-4.17,–
C[C@@H]1O[C@@H](O[C@H]2[C@H](O[C@H]3[C@H](O[C@H]4CC[C@@]5(C)C(CC[C@]6(C)C5CC=C5[C@@H]7CC(C)(C)C[C@@H](O)[C@]7(C)CC[C@]56C)[C@@]4(C)CO)O[C@H](C(=O)O)[C@@H](O)[C@@H]3O)O[C@H](C(=O)O)[C@H](O)[C@@H]2O)[C@H](O)[C@H](O)[C@H]1O (stereo not given in full),-1.92,–
Cc1sc(C)c(C(=O)NC2(c3ccc(C(=O)O)cc3)CC2)c1Cc1ccc(C(F)(F)F)cc1,8.32,–
N#Cc1cccc(-c2nc(-c3cccnc3)no2)c1,–,inactive
O=C(O)Cn1nnc(-c2ccc(CN(CCCCOc3ccc(CN4CCCC4)cc3)CCc3ccccc3)cc2)n1,9.81,–
C/C(=C/CO)CC[C@H]1[C@]2(C)C[C@H](O)CC(C)(C)[C@H]2CC[C@]1(C)O,3.57,–
O=C(/C=C/c1ccc(O)cc1)OCC1OC(O)C(OC2OC(CO)C(O)C(O)C2O)C(O)C1O (stereo not given),8.27,–
CC1(C)C(=O)CCC2(C)C1C(O)C=C1COC(=O)C12O (stereo not given),7.63,–
C=C(CCO)C(=O)OCC1OCC(OC(=O)C(=C)CCO[C@@H]2O[C@H](CO)[C@@H](O)[C@H](O)[C@H]2O)C(O)C1O (stereo not given in full),4.34,–
CC1=C2C[C@H]3OC(=O)[C@H](O)[C@@]4(O)[C@@H](C)[C@@H](O)[C@H](O)C([C@@]2(C)[C@H](O)[C@@H](O)C1)[C@@]34C (stereo not given in full),9.81,–
COc1ccnc2[nH]cc(C(=O)C(=O)N3CCN(C(=O)c4ccccc4)CC3C)c12 (stereo not given),–,inactive
OC[C@@]1(O)CO[C@@H](OC[C@H]2O[C@@H](OCc3ccccc3)[C@H](O)[C@@H](O)[C@@H]2O)[C@@H]1O,–,inactive
COc1ccc(/C=C/C(N)=O)cc1OC,–,inactive
CC(=O)OC(C)C(C)(O)C(=O)O[C@@H]1CC[C@]2(C)CC(=O)C(=C(C)C)C[C@H]2[C@]1(C)OC(C)=O (stereo not given in full),6.09,–
N[C@@H](CC(=O)Nc1ccc(Oc2cc(F)c(F)cc2Br)cc1)C(=O)O,-3.53,–
CC(=O)OC1C(CO)OC(O[C@H]2[C@H](OC(=O)[C@]34CCC(C)(C)C[C@H]3C3=CCC5[C@@]6(C)CC[C@H](O[C@@H]7O[C@H](C(=O)O)[C@@H](O)[C@H](O[C@@H]8OC[C@@H](O)[C@H](O)[C@H]8O)[C@H]7O[C@@H]7O[C@H](CO)[C@H](O)[C@H](O)[C@H]7O)[C@@](C)(C=O)C6CC[C@@]5(C)[C@]3(C)C[C@H]4O)O[C@H](C)[C@H](OC3OC(C)C(OC4OCC(O)C(O)C4O)C(O)C3O)[C@@H]2O)C(O)C1O (stereo not given in full),–,inactive
O=C(Nc1ccccc1)Nc1ccc(-c2ccc(C(=O)C3CCCC3C(=O)O)cc2)cc1 (stereo not given),–,inactive
Cn1c2ccc(NC(=O)c3ccccc3)cc2c(=O)n2nc(C(=O)O)cc12,0.84,–
C[C@@H]1CCC2C(C)(C)[C@H](O)[C@H](O)C[C@]2(C)[C@@]12Cc1c(O)cc3c(c1O2)CN(CCCC(=O)O)C3=O (stereo not given in full),3.58,–
CC(C)=CCC[C@@](C)(O)[C@H]1CC[C@]2(C)[C@@H]1[C@H](O)CC1[C@@]3(C)CC[C@H](O[C@@H]4O[C@H](CO)[C@@H](O)[C@H](O)[C@H]4O[C@@H]4O[C@H](CO)[C@@H](O)[C@H](O)[C@H]4O)C(C)(C)[C@@H]3CC[C@]12C (stereo not given in full),–,inactive
